Inconclusive results are not listed. Calls of active or inactive are those of the source. Calls come from the whole dose curve. Residues, ends and D or L forms follow the SMILES beside them.
Assays:
[1] = molecular target: Acetylcholinesterase (Homo sapiens) (UniProt P22303); assay: Acetylcholinesterase (AChE) small molecule antagonists: colormetric cell-based qHTS assay (AID 1347395); note: nearly all actives have a fitted effect of over 30% in size
In short: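 Neuroblastoma line SH-SY5Y supplied the enzyme; cells were preincubated with compound for 30 min at 37 C and 5% CO2. Acetylthiocholine with DTNB was then added for 90 min at 37 C, and thiocholine was measured by colour.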

[2] = molecular target: Acetylcholinesterase (Homo sapiens) (UniProt P22303); assay: Acetylcholinesterase (AChE) small molecule antagonists: enzyme-based qHTS assay (AID 1347397); settings: Potency: AChE enzyme activity inhibition; outcome: AChE enzyme activity inhibition; note: nearly all actives have a fitted effect of over 55% in size
In short: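 Recombinant human AChE (50 mU/mL) preincubated with compound 30 min at room temperature; acetylthiocholine plus DTNB then added, and thiocholine formation read colorimetrically after 10 min at room temperature. DMSO served as vehicle control.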

[3] = molecular target: Acetylcholinesterase (Homo sapiens) (UniProt P22303); assay: Acetylcholinesterase (AChE) small molecule antagonists: fluorescence cell-based qHTS assay (AID 1347398); settings: Potency: AChE activity; outcome: AChE activity; note: nearly all actives have a fitted effect of over 50% in size
In short: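 SH-SY5Y cells (2000/well), attached overnight, incubated with compound 30 min at 37 C. Acetylthiocholine plus Thiolite Green then added for 40 min at room temperature. Thiocholine fluorescence (Ex/Em 490/520 nm) reports cellular AChE activity.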

[4] = molecular target: Acetylcholinesterase (Homo sapiens) (UniProt P22303); assay: Acetylcholinesterase (AChE) small molecule antagonists: enzyme-based qHTS assay with human liver microsomes (AID 1347399); settings: Potency: qHTS inhibition; outcome: qHTS inhibition; note: nearly all actives have a fitted effect of over 60% in size
In short: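 Recombinant human AChE (50 mU/mL in the enzyme mix) and human liver microsomes (0.25 mg/mL final) were preincubated with compound and NADPH (0.25 mg/mL final) for 30 min at 37 C. Acetylthiocholine/DTNB was then added; thiocholine was read colorimetrically after 10 min at room temperature.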
% is set by controls: 0 for no effect and ±100 for the full control effect.

Acetylcholinesterase (Homo sapiens), sequence (P22303 whole entry, looked up): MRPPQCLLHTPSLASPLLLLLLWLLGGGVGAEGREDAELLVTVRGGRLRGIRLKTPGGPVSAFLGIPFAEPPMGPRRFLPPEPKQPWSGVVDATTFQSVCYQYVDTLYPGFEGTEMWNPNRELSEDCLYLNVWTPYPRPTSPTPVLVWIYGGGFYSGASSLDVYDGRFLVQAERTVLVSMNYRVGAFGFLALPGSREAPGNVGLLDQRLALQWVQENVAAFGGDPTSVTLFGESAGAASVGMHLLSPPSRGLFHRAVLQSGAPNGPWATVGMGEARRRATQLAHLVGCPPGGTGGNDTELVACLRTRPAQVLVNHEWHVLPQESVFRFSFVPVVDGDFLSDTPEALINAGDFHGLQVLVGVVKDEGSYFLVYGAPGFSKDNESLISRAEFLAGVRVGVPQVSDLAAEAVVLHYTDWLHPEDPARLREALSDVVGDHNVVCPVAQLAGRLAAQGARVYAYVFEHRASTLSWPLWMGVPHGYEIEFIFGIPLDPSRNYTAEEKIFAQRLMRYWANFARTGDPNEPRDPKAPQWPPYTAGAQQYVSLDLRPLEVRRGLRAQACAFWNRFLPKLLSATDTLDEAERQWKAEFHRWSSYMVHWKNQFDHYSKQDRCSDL

CC(=O)N[C@@H](CO)C(=O)N[C@@H](CC(=O)O)C(=O)N[C@@H](CCCCN)C(=O)N1CCC[C@H]1C(=O)O (Ac-SDKP-OH)
inactive: Potency [1] | Potency [2] | Potency [3] | Potency [4]

CCCCC(CC)COC(=O)c1ccccc1O (centres undefined)
inactive: Potency [1] | Potency [2] | Potency [3] | Potency [4]

CC1(C)OC(=O)Nc2ccc(Br)cc21
inactive: Potency [1] | Potency [2] | Potency [3] | Potency [4]

CCN(CC)C(=O)/C(C#N)=C/c1cc(O)c(O)c([N+](=O)[O-])c1
inactive: Potency [1] | Potency [2] | Potency [3] | Potency [4]

CCCCCCCCCCCCCCCCOP(=O)([O-])OCC[N+](C)(C)C
inactive: Potency [1] | Potency [2] | Potency [3] | Potency [4]

CC/C=C\CCCCCCCCCCOC(C)=O
inactive: Potency [1] | Potency [2] | Potency [3] | Potency [4]

OC1CCC(C2CCCCC2)CC1 (centres undefined)
inactive: Potency [1] | Potency [2] | Potency [3] | Potency [4]

O=c1[nH]c(=O)n([C@H]2O[C@H](CO)[C@@H](O)[C@@H]2O)cc1/C=C\Br
inactive: Potency [1] | Potency [2] | Potency [3] | Potency [4]

O=C(/C=C/c1ccccc1)OCCc1ccccc1
inactive: Potency [1] | Potency [2] | Potency [3] | Potency [4]

Cc1cccc(C)c1NC(=O)c1cc(S(N)(=O)=O)c(Cl)cc1O
inactive: Potency [1] | Potency [2] | Potency [3] | Potency [4]

Cc1ccc(N(CC2=NCCN2)c2cccc(O)c2)cc1
inactive: Potency [1] | Potency [2] | Potency [3] | Potency [4]

O=C(CCS)OCC(COC(=O)CCS)(COC(=O)CCS)COC(=O)CCS
inactive: Potency [1] | Potency [2] | Potency [3] | Potency [4]

CCCCCCCC/C=C/CCCOC(C)=O
inactive: Potency [1] | Potency [2] | Potency [3] | Potency [4]

O=S(=O)(O)c1cc(O)c2ccc(Nc3ccccc3)cc2c1
inactive: Potency [1] | Potency [2] | Potency [3] | Potency [4]

NS(=O)(=O)c1ccccc1Cl
inactive: Potency [1] | Potency [2] | Potency [3] | Potency [4]

COC(=O)c1ccc(OC)cc1
inactive: Potency [1] | Potency [2] | Potency [3] | Potency [4]

COC(C)OC
inactive: Potency [1] | Potency [2] | Potency [3] | Potency [4]

C=CCCCCCCCCCCC
inactive: activity, negative = inhibition [1] -0.0098% [at 10.5 µM] | activity change, negative = inhibition [2] 0.273% [at 10.5 µM] | activity change, negative = inhibition [3] 5.55% [at 10.5 µM] | activity change, negative = inhibition [4] 0.324% [at 10.5 µM]

O=C1OC(=O)c2cc([N+](=O)[O-])ccc21
inactive: Potency [1] | Potency [2] | Potency [3] | Potency [4]

COc1ccc(/C=C/C(=O)c2ccc(OC)cc2OC)cc1
inactive: Potency [1] | Potency [2] | Potency [3] | Potency [4]

C=C(C)[C@@H]1CCC2=CCC[C@@H](C)[C@]2(C)C1
inactive: Potency [1] | Potency [2] | Potency [3] | Potency [4]

Cc1c(Cl)cccc1Nc1ccccc1C(=O)O
inactive: Potency [1] | Potency [2] | Potency [3] | Potency [4]

NC(=O)N1c2ccccc2CC(=O)c2ccccc21
inactive: Potency [1] | Potency [2] | Potency [3] | Potency [4]

C[C@H]1NCc2cc(-c3ccc4c(=O)c(C(=O)O)cn(C5CC5)c4c3OC(F)F)ccc21
inactive: outcome [1] | outcome [2] | outcome [3] | outcome [4]

NS(=O)(=O)c1cc2c(cc1Cl)NC(CSCc1ccccc1)=NS2(=O)=O
inactive: Potency [1] | Potency [2] | Potency [3] | Potency [4]

NCC1(Cc2noc(=O)[nH]2)CCCCC1
inactive: Potency [1] | Potency [2] | Potency [3] | Potency [4]

CCCCCCCCSCc1cc(C)c(O)c(CSCCCCCCCC)c1
inactive: Potency [1] | Potency [2] | Potency [3] | Potency [4]

CCCCOCCOC(=O)COc1nc(Cl)c(Cl)cc1Cl
inactive: Potency [1] | Potency [2] | Potency [3] | Potency [4]

CCOC(=O)N1CCC(Nc2ccc(Cl)cc2N)CC1
inactive: Potency [1] | Potency [2] | Potency [3] | Potency [4]

O=C1CCCN1CCO
inactive: Potency [1] | Potency [2] | Potency [3] | Potency [4]

O=C(O)c1cccc(C(=O)O)c1C(=O)O
inactive: Potency [1] | Potency [2] | Potency [3] | Potency [4]

C=CCOc1nc(OCC=C)nc(OCC=C)n1
inactive: Potency [1] | Potency [2] | Potency [3] | Potency [4]

BrC/C=C/CBr
inactive: activity, negative = inhibition [1] 1.18% [at 23.6 µM] | activity change, negative = inhibition [2] 2.59% [at 23.6 µM] | activity change, negative = inhibition [3] 7.15% [at 23.8 µM] | activity change, negative = inhibition [4] -2.1% [at 23.6 µM]

CCCCC(CC)C(=O)OC(C)C (centres undefined)
inactive: Potency [1] | Potency [2] | Potency [3] | Potency [4]

Cc1ccc(C(C)OC(=O)C2(C)CCC(C(=O)O)C2(C)C)cc1 (centres undefined)
inactive: Potency [1] | Potency [2] | Potency [3] | Potency [4]

COc1c(N2CCNC(C)C2)c(F)cc2c(=O)c(C(=O)O)cn(C3CC3)c12 (centres undefined)
inactive: Potency [1] | Potency [2] | Potency [3] | Potency [4]

C=CCCCC
inactive: Potency [1] | Potency [2] | Potency [3] | Potency [4]

Cc1cccc(Cl)c1
inactive: Potency [1] | Potency [2] | Potency [3] | Potency [4]

CCOC(=O)[C@H](CCc1ccccc1)N[C@@H](C)C(=O)N1Cc2cc(OC)c(OC)cc2C[C@H]1C(=O)O
inactive: Potency [1] | Potency [2] | Potency [3] | Potency [4]

CO[Si](CCCCl)(OC)OC
inactive: Potency [1] | Potency [2] | Potency [3] | Potency [4]

CN(C)c1ccc(SC#N)cc1
inactive: Potency [1] | Potency [2] | Potency [3] | Potency [4]
